# Changes are numbered by the printed parent chain. In all, about 5,800 sequences were measured (“enrichment r”: median about 0.54, highest 2% from about 16 on). The full list was thinned out, with the highest values kept by preference.
# B1: ENSG00000154556:stop:overlap|stop_codon|ENSG00000154556|stop_codon|NA|stop_codon (ssRNA)
# RNA: GGGAGUUCUACAGUCCGACGAUCCUUCUUCCCCAUCAAGAGCAAAAGUUACUCAGGGCUCAACGGCAACCCCUCCAGUGAGUUAGAUUACUGUAGCACUUACAGACAGCACUUGGAUGUCCCUCGGGACUCACCAAGAGCCAUCAACAGAGGAUUGAGCAUCA
# B2: chr4:56461171:56461272:+|3pUTR|ENSG00000128050|msi1|FALSE|bound_elsewhere (ssRNA)
# RNA: GGGAGUUCUACAGUCCGACGAUCCUUCUGUAACCACAGUGACUACAAGUAGUUCUUUCUCUAUUGAAUUAUUAGGUCCAGAAUAGAAGAUGUCAUUGUACACUUUAUUUCCCUCACACUGUGUUAUGCUCUGAUGUGCUAUGCCAACAGAGGAUUGAGCAUCA
# B3: chr16:66721972:66722075:-|3pUTR|ENSG00000135720|unk|FALSE|unique (ssRNA)
# RNA: GGGAGUUCUACAGUCCGACGAUCUUUUUAAUUCAGUUUUUUAAAAAAACAAAUGUAUUGUGGCUUCCAGUUACCAGGUUGUCUAGGUAAUGACAGUAAACUGACUGUAGAAUGAUAAUUGUGGUAUAGUGACCAAUAGAUGCCCAACAGAGGAUUGAGCAUCA
# B4: chr19:18196783:18197469:-|three_prime_utr|ENSG00000105649|control|control|control (ssRNA)
# RNA: GGGAGUUCUACAGUCCGACGAUCACUACCCGGGCCUGACCCGGCCCCUACCAGCCACGGGCACAAGACCCCUGCUCCUGACUUAGCCCGUCACCCUUAUUUAUUAUUGUAGCUAUUUAUUUAUUUAUUGAAGAUGUCCCCCAGCAACAGAGGAUUGAGCAUCA
# B5: chr12:66123492:66123593:-|3pUTR|ENSG00000139233|msi1|FALSE|unique (ssRNA)
# RNA: GGGAGUUCUACAGUCCGACGAUCAUGCUACCCAAUAUCCAGUUAUAAUCAGGCCUCAACGUUCUGUCAGGUAUUAAUAUGGUUAGAAUUGUUCUUACAACUGGUAAUUAUAGUCAAUAGAGAUAAAACAGAUGAUGUACUGACCAACAGAGGAUUGAGCAUCA
# B6: chr19:38730201:38730298:+|3pUTR|ENSG00000130402|msi1_unk|total|mutant (ssRNA)
# RNA: GGGAGUUCUACAGUCCGACGAUCCAGAGAAUUACUAUUUACUUUAUUAACUUACGGAUUUAUUAUAUAAAUAUAUAUUCACCCCGCAACAUAUCUCUGCCGUCUCUCCUGCUCUCAUAAUGAAGACACCGCCGAUUCUCUGCCCAACAGAGGAUUGAGCAUCA
# B7: chr19:38730201:38730298:+|3pUTR|ENSG00000130402|msi1_unk|FALSE|overlapping (ssRNA)
# RNA: B6 RNA with C83U, C84A, C128U, C129A
# B8: chr3:58425360:58425463:+|3pUTR|ENSG00000168297|unk|FALSE|unique (ssRNA)
# RNA: GGGAGUUCUACAGUCCGACGAUCAGACAGCUCCUAGAAACAUUCCUCUUACAGUUCAUUUCUCUAAAGCAUUUUCUGAUUCUUAGAUAACUCCAAUUUUUGCUACCUUUAUCUUAGACAUUAACACUAUAGCCCAAAGCAUAGCAACAGAGGAUUGAGCAUCA
# B9: chr7:20410151:20410448:+|3pUTR|ENSG00000105855|msi1|FALSE|unique (ssRNA)
# RNA: GGGAGUUCUACAGUCCGACGAUCACUAGUGUCGUUGUAGCACUUUACUGUAAUAUAUAACUUAUUUAGAUCAGCAUAGAAUGUAGAUCCUCUGAAGAGCACUGAUUACACUUUACAGGUACCUGUUAUCCCUACGCUUCCCAGCAACAGAGGAUUGAGCAUCA
# B10: chr7:20410151:20410448:+|3pUTR|ENSG00000105855|msi1|total|mutant (ssRNA)
# RNA: B9 RNA with U26C, A27C, U37C, A38C, U66C, A67C, U76C, A77C, U83C, A84C
# B11: chr11:613205:613595:-|three_prime_utr|ENSG00000185507|control|control|control (ssRNA)
# RNA: GGGAGUUCUACAGUCCGACGAUCCUGCACGUUCCUAUACGGCCCCCCAGACCCAGCUGUCCGGGCCACAGACCCCCAGCAGGUAGCAUUCCCCAGCCCUGCCGAGCUCCCGGACCAGAAGCAGCUGCGCUACACGGAGGAACUCAACAGAGGAUUGAGCAUCA
# B12: chr12:66123492:66123593:-|3pUTR|ENSG00000139233|msi1|total|mutant (ssRNA)
# RNA: B5 RNA with U83C, A84C, U110C, A111C, U117C, A118C
# B13: ENSG00000115216:stop:overlap|stop_codon|ENSG00000115216|stop_codon|NA|stop_codon (ssRNA)
# RNA: GGGAGUUCUACAGUCCGACGAUCACAAGUUCAAUUUUGCCAGGAACAGUACCCUCAACUCAGCCGCUGUCACCGUCUCCUCUUAGAGCUCACUCGGGCCAGGCCCUGAUCUGCGCUGUGGCUGUCCCUGGACGUGCUGCAGCCCAACAGAGGAUUGAGCAUCA
# B14: chr11:13729208:13729309:+|3pUTR|ENSG00000197601|unk|FALSE|unique (ssRNA)
# RNA: GGGAGUUCUACAGUCCGACGAUCAAAGUUGGUAGAUAUUUGAUUCUUCAUUUUUUGUUUUUUUCAUUAGUUGAAGUGGGUUUUAGUUUUGUUUAAAAUUAUAACCAGCGUAUUUUCACAUCAUUCUGUAAGUUAAAUGAUAUCCAACAGAGGAUUGAGCAUCA
# B15: chr17:48622902:48623135:-|CDS|ENSG00000170689|control|control|control (ssRNA)
# RNA: GGGAGUUCUACAGUCCGACGAUCUACCAGACGCUGGAGCUAGAGAAGGAGUUUCUGUUCAAUAUGUACCUCACCAGGGACCGUAGGCACGAAGUGGCCAGACUCCUCAAUCUGAGUGAGAGACAAGUCAAAAUCUGGUUUCAGCAACAGAGGAUUGAGCAUCA
# B16: chr13:99866285:99866388:+|CDS|ENSG00000125246|unk|FALSE|unique (ssRNA)
# RNA: GGGAGUUCUACAGUCCGACGAUCUAUUCUCUACGCCCGGCAAAAGAUUGUUGUCAUAGCGAAAGCCUUUGGUCUCCAAGCCAUAGAUCUGGUGUACAUUGACUUUCGAGAUGGAGCUGGGCUGCUUAGACAGUCACGAGAAGGCAACAGAGGAUUGAGCAUCA
# B17: ENSG00000198589:be:win_1301|CDS|ENSG00000198589|bound_else_gene|NA|bound_elsewhere_windowed (ssRNA)
# RNA: GGGAGUUCUACAGUCCGACGAUCCAUCUCCUAAGGACAACCCUUCAAUUUUUGUUCAUUCACCACAUGCACUCAUGCUCCAGGAUGUAAAGGCAGUUUUAACACAUUCCAUCCAAAGUGCAAUGCAUUCAAUUGGAGGAGUACCAACAGAGGAUUGAGCAUCA
# B18: chr15:59095394:59095499:+|3pUTR|ENSG00000157450|unk|FALSE|unique (ssRNA)
# RNA: GGGAGUUCUACAGUCCGACGAUCUAAAUACCAUCCUUAAUACUGGGAACAGAAUACAACCCAUAUAAAUCAGAUGCAGGUGGUAGUCACAUCACCAGAGUGAUCAGUAUAAAUUUUCUUGGUGUAUCCUUUUCCUUUCAACACCAACAGAGGAUUGAGCAUCA
# B19: chrX:115010634:115010735:-|CDS|ENSG00000123496|msi1|FALSE|unique (ssRNA)
# RNA: GGGAGUUCUACAGUCCGACGAUCUGGAUCAUCAGAGAACAAGCCUAUCAGAUCCAGUUAUUUCACUUUUCAGCUUCAAAAUAUAGGUGAUGUAAACCAACAAACAACUUCAAAUUCAUUGUUUCUAGUUUAGGCCAUUUACAACAACAGAGGAUUGAGCAUCA
# B20: chr1:193029531:193029688:-|CDS|ENSG00000116750|unk|total|mutant (ssRNA)
# RNA: GGGAGUUCUACAGUCCGACGAUCUUGAUAUCUUCACUUUUAUAUUUUACCGGUAAUUAAUAAUGCUUGUGCUACUCAAGCCACCGUGAGUGUGUUACUGAACUGUACCCACCAGGAUGUCCAUUCCGGCGAGACAUUAUCAGACAACAGAGGAUUGAGCAUCA
# B21: chr1:193029531:193029688:-|CDS|ENSG00000116750|unk|FALSE|unique (ssRNA)
# RNA: B20 RNA with C49U, C50A, C83U, C84A, C125U, C126A
# B22: chr7:30424526:30425710:-|three_prime_utr|ENSG00000106100|control|control|control (ssRNA)
# RNA: GGGAGUUCUACAGUCCGACGAUCAAACUCCCUAAGUACCCGCUACAAUUCUGCAGAAAAAGAAUGUGUCUUGCGAGCUGUUGUAGUUACAGUAAAUACACUGUGAAGAGACUUUAUUGCCUAUUAUAAUUAUUUUUAUCUGAACAACAGAGGAUUGAGCAUCA
# Target: MSI1 full-length (mouse, UniProt Q61474 1-362)
# Test: nsRBNS (natural sequence RNA bind-n-seq); RBNS binding buffer (assumed for nsRBNS): 25 mM Tris pH 7.5, 150 mM KCl, 3 mM MgCl2, 0.01% Triton X-100, 500 ug/ml BSA, 20 U/ml SUPERase-In, 4 C; UNK is unkempt and MSI1 is Musashi-1; names of the RNAs are library labels; protein concentration not given here; high values mean tight binding
# MSI1 full-length, sequence (Q61474 whole entry): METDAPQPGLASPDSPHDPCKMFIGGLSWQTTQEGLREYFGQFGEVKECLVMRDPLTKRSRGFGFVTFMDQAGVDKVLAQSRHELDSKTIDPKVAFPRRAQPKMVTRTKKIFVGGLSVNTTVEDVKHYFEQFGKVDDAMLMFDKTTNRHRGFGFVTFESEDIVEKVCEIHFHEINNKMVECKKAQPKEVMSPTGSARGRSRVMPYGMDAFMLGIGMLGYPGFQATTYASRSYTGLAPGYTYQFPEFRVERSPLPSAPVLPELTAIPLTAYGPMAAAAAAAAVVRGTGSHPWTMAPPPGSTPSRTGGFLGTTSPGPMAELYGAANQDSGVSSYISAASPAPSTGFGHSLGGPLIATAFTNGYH
row,Binder,binding signal
1,B1,0.595 enrichment R
2,B2,1.03 enrichment R
3,B3,9.43 enrichment R
4,B4,48.8 enrichment R
5,B5,17.7 enrichment R
6,B6,5.81 enrichment R
7,B7,39.3 enrichment R
8,B8,8.08 enrichment R
9,B9,16.1 enrichment R
10,B10,0.529 enrichment R
11,B11,0.649 enrichment R
12,B12,0.303 enrichment R
13,B13,0.763 enrichment R
14,B14,1.97 enrichment R
15,B15,0.411 enrichment R
16,B16,0.39 enrichment R
17,B17,0.284 enrichment R
18,B18,0.744 enrichment R
19,B19,1.74 enrichment R
20,B20,1.15 enrichment R
21,B21,30 enrichment R
22,B22,3.46 enrichment R
